Reference: PubChem BioAssay AID1508600 (Functional Genomics Laboratory (NCATS/FGL), 2020)
The campaign covered roughly 53,000 sequences. About 3,700 (7%) were called active.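 How the source made its calls: active means gene knockdowns whose robust z-score for IL-1 alpha signal is at least 2 or at most -2, so actives lie on both sides; inactive means the rest.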 The full list was thinned out, with actives kept by preference.

Experiment: Components of the Cytosolic LPS Sensing Pathway: Gene Identification via Genome-wide siRNA Screen;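 further: robust z of the log signal after scaling to non-targeting control siRNA wells of the plate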
Conditions: RAW264.7 macrophages, IL-1a HTRF, actives lie on both sides, screened at 100 nM (by protocol), cells primed 5 h with Pam3CSK4 first
Procedure, shortened: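 RAW264.7 mouse macrophages reverse-transfected with single siRNAs (100 nM final) for 48h, primed with Pam3CSK4 for 5 hours, then transfected with LipidA for 24 hour. Supernatant IL-1a read by HTRF; values normalized to negative-control median, log-transformed robust z-scores.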

z-score, active:
GCCAUAUCAACUAGUGCAGTT against Siglech 2.36
CCAGCAAUAGUUCAGCAGATT against Ccdc82 -2.72
GGUCCAGGUCUGAAUCUAGTT against Tra2b 2.48
GGUGGAAUAUUUCAUGGACTT against Csnk2a1 3.43
GGAUAUCGAGGAGAUGAUCTT against Aoc3 -2.17
GGGUCACACUUCAUGGCUUTT against Pofut1 -2.07
GGUAAUGUUCUCCUUUGAATT against Dok1 4.89
GGAAUUGGCAUCCUUAAGCTT against Cops3 2.43
GGAAACAUUAGAAUCUUGUTT against Lin52 -2.23
GGCCGGUGCCUUUUAUUCUTT against Spib 3.26
GGAGAAUUAACUGUUCCUCTT against Kcnmb2 2.23
GGUCCAGAGAAGGCAAGCUTT against Elf3 5.87
GGCAAAAAAAACUGCUAUATT against Adgrg7 3.36
GGAAAUAUCUCUGGUAAUATT against Reln -2.17
CGAAGGGAAGCAAAAUACATT against Bend5 2.11
GGUGUUUGGGCGGUUUGAATT against Snx15 -2.25
GGAUACCCUGCUUCCAAAATT against Hpd 2.23
GGUCGGUGUUUUAUCUGCUTT against Slc17a9 -3.2
GGUAAAGCAGUACCUUUCUTT against Mitf 2.53
GGCUACAAGUUGGUAAUCUTT against Pnkp 3.36
GGAUAGUCAUCAACAGAGCTT against Psma7 -2.42

z-score, inactive:
GGCUGAGUGAAUUGGGAAUTT against Olfr419 1.28
GGAGUAUUAUGAAGUGUUGTT against Aip 0.108
GCAACUGAGAGAUGUCAUCTT against Gbp6 -0.806
GCUCUGCCUUCAGAUGACGTT against Olfr173 -0.26
GCUUUGGACAAUAAGAAGUTT against Cdkl1 -0.838
GGAGUUGCAUCACUUGCUCTT against BC016579 0.441
GCUGAUAACCUGAUCAACGTT against Nars 0.0406
CCAGAAACCAAUCUUUCUUTT against Serpinb1a -0.0285
GGUCAAUAUUGGCUUAUGUTT against Tmem42 -1.43
GUGUAUGCGCUGAUCCUAUTT against 1700020N01Rik 0.181
GGCCGUUUCACUACCAUUCTT against Ier2 0.259
GGCUAUCUACCAUUAUAUGTT against Ifit2 -0.607
GGGCAAGCCACUCAUGUUGTT against Me2 -0.997
GGCUCCAAGCACUAAAUAATT against B130024G19Rik 0.168
GGGAGAAGCAAUUUUUAACTT against Gpr34 0.132
GGUCCCUGUGAACAAGCUGTT against Serpinf1 1.12
UGUGACUAUUGUUACUGUGTT against Olfr1512 -1.06
GGCAAAAAUUUUUUCAUGCTT against Abcb4 -0.47
GGCUUCCUACCUAAGGCUUTT against Bora -0.924
GGAAUAAUCCCAGUUCUCUTT against Tmem101 -1.04
GGAUUUUGUUUCAGGUGGATT against Itgb8 1.78
GGCUUCUUAUUGAUGUUGGTT against Asb13 -0.166
GCAAUCACCAAAUCACUAGTT against Fstl1 -0.123
GGGUUCAAGAGAUGAUAUUTT against Usp11 0.245
GCGAGCCAAGUUUGAACUUTT against Elovl6 1.42
GGCCAAGCUAUAAGAAAUGTT against Cntnap2 0.201
GCCAUUACCCGGUAUAUGATT against Sesn1 -1.96
GGCACACACUCCCUGACAATT against Cst3 -0.863
GCUUGGUAAAAUGAAAGUCTT against Klhl12 0.22
CCAGACUGAGAAGAUAUGATT against Meox2 -0.146
GGGUUGAAGUUUGUCGAAATT against Nlgn1 0.496
CCUAAGGCAAUCCCUAUUGTT against Gprasp1 -0.424
GGGAAGAGUGGUGCAAUGATT against Olfr155 0.835
CCCUAUUUGUCAGCGGUCUTT against Rbpms -1.94
GCGGUAUCCUAGCUGUGAATT against Brsk1 -0.0667
GGUACUUCACAAUGGACAGTT against Zcchc9 0.951
GGAAUAUGUCACCAACAAGTT against Akap8l -0.896
GGACUUUCGUGAGAGAUUUTT against Fpr2 1.16
GGGCUGAUCUUUUUAACUGTT against Tpm3 -0.581
GCAGGAAGUAAAAUCUCUUTT against Tmem183a 0.707
CCUCCACUUCGUGAGCGAATT against Xxylt1 -1.25
GCCAUAUGAUAAUAUAGAGTT against Gbp6 -0.574
GGUUCUCUAACAGAACUUUTT against Zc3h6 0.768
GGAGAAAGCAAGGAUAAUCTT against Rgs20 0.562
GGCCCUAAUAGCAACAGGATT against Ubqln2 -1.31
CGUAAUCUUCAUCUUAGUATT against Olfr613 0.601
GGAGUCUUGCUCUAUAUAATT against Arpc5 1.26
GCAGUACGAAAUGGUAUACTT against Chd6 -1.7
GGAUUACGGUGGGAUCAUGTT against Faxc -1.38
GGAGGUAGGAAUAUGACUUTT against Klrb1c 0.0825
GGCCAUUCUGGAAACUCCATT against Foxp4 -0.0644
GGAGUUCCUCAUGAAGAUGTT against Tmem241 -1.27
GCCUCGAUGCAAGAUGAUGTT against C2cd2l -0.82
CCCUUGCCUCAAAGAUCUUTT against Tex48 0.633
CCAUUAUCCUGGUGUGUAUTT against Olfr1362 -0.0735
GGAGAUCCUAGGCUUGAACTT against Vsx2 0.279
GCAGAGGCUCUCCUUAUAGTT against Ccser2 0.747
GGAAUUUGAGAUUGAAUGUTT against Katnbl1 0.478
GGGUAUUUUCACUGAAAGUTT against Ltbp3 0.431
GGUUUGAGUGGAAAAUUCATT against Csn1s2b 0.904
GGGAGAAUUUUUGUGCAAGTT against Capza3 0.437
GCCUCAUUUGCUUCACUGUTT against Cd163l1 0.148
GCUAGAAAAAAAUCAGUUGTT against Eif2a 0.6
UGUUGUUUUACCUGUGCCUTT against Gm10283 -1.14
CGUCAUGCAUUUUUCUAAATT against Trim24 0.489
GGACUGAACCCAAAUGCCUTT against Chtf8 -1.45
GGAAUCUUCCAGAACUAAATT against Rufy1 0.912
GGUCUUGUGGUGGUACUACTT against Elovl2 1.77
GGACUUAUGGCAUUAGAAUTT against Nup88 -1.17
GGGAAUCUUUAUCAGUGAGTT against Insc 0.429
GUAUUAUAGACACCUUGCATT against Phip -0.835
GCUUUGGAUAGUAGACAGCTT against BC055324 0.199
GGCUUGUUAAUGAAUGCACTT against Ankrd9 -0.894
GGAGAAGCUAUGGUAUUACTT against Apc2 -0.798
CGCUUUAGUGACUUUCAAATT against Metrnl -0.583
CCGAGUCCAGAACACUCUUTT against Aff2 -0.616
GAGAGCGGAGAGAUCAAAGTT against Iltifb 0.108
GACAUACAAUCUCCUACAUTT against Olfr478 0.818
CCUAUACACCCAUUUUUAATT against Arl2bp 0.163
GCUCCUAGGAACUUGGUUATT against Pacsin2 0.687
GCACAUUGUCUAGUAGUAATT against Zfp280d -0.622
CUCUAGCUACUAUUUUCUCTT against Olfr824 -1.57
GCUUGAGUAGUGCAGAAACTT against Jmjd1c -1.15
GCCUGGAGAAGUGAACUCUTT against Tll1 -1.65
GGAAGUUAUUGCCAGCGAGTT against Fbxo5 -0.418
GGAUUCACCUGUUAUCUUUTT against Tapbpl 0.303
